Measurements as given in PubChem BioAssay (NCATS).
“And” between values parts separate entries of the source, which are not always exact repeats. Identical values can stand only once. Results filed as inconclusive are left out. The source made the active and inactive calls. Unless noted, the call rests on the fitted dose curve.

Tests used:
[1] = biological target: Cytochrome P450 1A2 (Homo sapiens) (UniProt P05177); assay: p450-cyp1a2 (AID 410); further: potency means the concentration at half of the fitted maximal effect;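 on activity change, negative = inhibition: -100% = full effect of reference inhibitor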
Sequence of Cytochrome P450 1A2 (Homo sapiens) (P05177 whole entry, looked up): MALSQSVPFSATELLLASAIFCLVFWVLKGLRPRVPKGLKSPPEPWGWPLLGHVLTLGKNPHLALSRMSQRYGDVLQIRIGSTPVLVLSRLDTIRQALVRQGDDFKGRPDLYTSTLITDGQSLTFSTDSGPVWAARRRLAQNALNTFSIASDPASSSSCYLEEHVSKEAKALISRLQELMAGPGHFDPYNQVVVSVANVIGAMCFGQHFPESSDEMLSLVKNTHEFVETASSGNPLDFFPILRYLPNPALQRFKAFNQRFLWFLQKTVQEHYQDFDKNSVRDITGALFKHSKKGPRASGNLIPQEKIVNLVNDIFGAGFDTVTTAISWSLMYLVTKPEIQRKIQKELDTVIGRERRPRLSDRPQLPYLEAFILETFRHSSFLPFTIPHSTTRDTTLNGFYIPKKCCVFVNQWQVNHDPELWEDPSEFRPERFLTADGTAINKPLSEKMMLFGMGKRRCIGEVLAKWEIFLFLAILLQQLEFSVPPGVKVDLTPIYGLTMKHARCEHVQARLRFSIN
In short: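 Luminescent readout of luciferin formed from Luciferin-ME by human CYP1A2; data normalized against complete inhibition by 57 uM furafylline. Enzyme 20nM, substrate 100uM at Km, 100mM KPO4 buffer, 60 min reaction at room temperature.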

[2] = biological target: Glucocorticoid receptor (Homo sapiens) (UniProt P04150); assay: GR-EFC Redistribution (AID 451); conditions: CHO-K1 GR-EFC translocation, beta-gal luminescence, 2 h; further: potency means the concentration at half of the fitted maximal effect
Sequence of Glucocorticoid receptor (Homo sapiens) (P04150 whole entry, looked up, the tested form may be a part): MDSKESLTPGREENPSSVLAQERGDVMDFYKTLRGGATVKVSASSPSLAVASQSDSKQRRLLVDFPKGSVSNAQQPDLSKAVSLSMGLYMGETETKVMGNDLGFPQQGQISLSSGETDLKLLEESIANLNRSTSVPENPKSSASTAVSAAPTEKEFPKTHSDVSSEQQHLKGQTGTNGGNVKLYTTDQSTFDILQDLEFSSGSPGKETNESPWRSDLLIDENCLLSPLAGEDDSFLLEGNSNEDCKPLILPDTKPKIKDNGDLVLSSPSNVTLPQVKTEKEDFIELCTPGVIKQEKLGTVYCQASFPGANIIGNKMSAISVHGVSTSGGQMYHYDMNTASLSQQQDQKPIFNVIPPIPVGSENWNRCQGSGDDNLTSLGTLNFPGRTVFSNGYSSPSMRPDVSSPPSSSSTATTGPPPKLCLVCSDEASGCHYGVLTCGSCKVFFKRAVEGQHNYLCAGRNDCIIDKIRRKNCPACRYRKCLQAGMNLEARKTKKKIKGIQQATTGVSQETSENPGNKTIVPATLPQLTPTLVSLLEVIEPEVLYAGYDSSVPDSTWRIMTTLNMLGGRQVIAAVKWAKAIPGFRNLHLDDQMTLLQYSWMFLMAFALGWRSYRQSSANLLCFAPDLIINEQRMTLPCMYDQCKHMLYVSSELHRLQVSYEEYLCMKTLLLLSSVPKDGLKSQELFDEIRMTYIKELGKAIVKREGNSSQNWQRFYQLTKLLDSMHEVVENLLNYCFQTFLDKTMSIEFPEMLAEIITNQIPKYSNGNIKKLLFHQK
In short: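 CHO-K1 cells expressing nuclear EA and GR-ED fragments of b-gal; compounds titrated up to 46 uM final, 2 h at 37 C. GR nuclear translocation read as complemented b-gal luminescence after 1 h RT detection.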

[3] = biological target: Mitogen-activated protein kinase 10 (Mus musculus) (UniProt Q61831); assay: JNK3 AlphaScreen Assay (AID 530; active means well fitted curve in either direction with a large enough effect, not every such curve was filed as active;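 further: kinase came from lysate of stimulated human HepG2 cells; signal reports phosphorylation of biotinylated GST-cJun 1-79 at Ser73 with 10 µM ATP; series mostly up to about 57 µM; on the % scale 0 is the no-effect control and ±100 the full control effect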)
In short: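 Pre-activated (IL-1β/TNFα) JNK3 in HepG2 lysates phosphorylates biotin-GST-cJun(1-79), 10 uM ATP; anti-phospho-cJun(Ser73) AlphaScreen read at room temperature, pH 7.6 Tris buffer. Compounds pre-incubated 15 min as titrations.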

[4] = biological target: Lysosomal acid glucosylceramidase (Homo sapiens) (UniProt P04062); assay: Glucocerebrosidase-p2 (AID 348; in the data active means potency below about 10 µM; further: potency means the concentration at half of the fitted maximal effect); conditions: purified GBA, blue fluorogenic substrate, 40 min
Sequence of Lysosomal acid glucosylceramidase (Homo sapiens) (P04062 whole entry, looked up): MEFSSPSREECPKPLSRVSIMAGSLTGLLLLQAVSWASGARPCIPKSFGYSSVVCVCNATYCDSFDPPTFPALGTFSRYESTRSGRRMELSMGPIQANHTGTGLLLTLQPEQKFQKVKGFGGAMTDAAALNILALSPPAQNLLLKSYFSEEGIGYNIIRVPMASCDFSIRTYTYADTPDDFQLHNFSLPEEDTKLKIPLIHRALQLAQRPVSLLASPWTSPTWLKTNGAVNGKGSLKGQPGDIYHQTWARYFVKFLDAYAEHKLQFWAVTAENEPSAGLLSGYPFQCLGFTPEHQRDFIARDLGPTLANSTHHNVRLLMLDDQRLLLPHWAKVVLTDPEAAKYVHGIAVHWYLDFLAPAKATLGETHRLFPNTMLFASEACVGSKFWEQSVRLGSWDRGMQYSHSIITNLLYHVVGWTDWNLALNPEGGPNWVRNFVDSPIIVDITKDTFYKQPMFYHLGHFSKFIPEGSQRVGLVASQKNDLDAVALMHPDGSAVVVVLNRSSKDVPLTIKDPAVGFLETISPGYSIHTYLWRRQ
In short: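 Compounds titrated from 0.6 nM upwards against 0.2 nM enzyme in pH 5.9 citric acid/KH2PO4, taurocholate, tween-20; blue fluorogenic substrate 80 uM, 40 min room temperature, stopped and read Ex 365/Em 440 for AC50.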

[5] = AP1 Signaling Pathway (AID 357; active means well fitted curve in either direction with a large enough effect, not every such curve was filed as active;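 further: ME-180 reporter cells stimulated with EGF at its EC50 level; on the % scale 0 is the no-effect control and ±100 the full control effect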)
In short: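 Cells are seeded overnight, exposed to compound titrations and an EC50 level of EGF for 5 hours at 37 °C, then loaded with CCF4 dye for 2.5 hours. Beta-lactamase activity under the AP-1 element is read as a blue/green ratio.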

[6] = NFAT Signaling Pathway (AID 444; active means well fitted curve in either direction with a large enough effect, not every such curve was filed as active;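 further: carbachol stimulus at about its EC50 of 1 µM final; on the % scale 0 is the no-effect control and ±100 the full control effect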)
In short: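 Jurkat cells with NFAT-driven β-lactamase reporter and co-expressed M1 receptor, stimulated with carbachol (final 1 uM, ~EC50), compound titration, 5 h at 37 °C. CCF4 loaded 1 h at RT; 460/530 nm ratio gave %activity and AC50.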

[7] = Stat Signaling Pathway (AID 446; active means well fitted curve in either direction with a large enough effect, not every such curve was filed as active;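 further: ME-180 cervical cancer cells given 40 pM IL-6 alongside compound; SIE-controlled beta-lactamase reporter measured as 460/530 nm FRET emission ratio; on the % scale 0 is the no-effect control and ±100 the full control effect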)
In short: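 Screening format detects activators and inhibitors alike: ME-180 SIE-bla cells stimulated at 40 pM IL-6 for 5 hrs with compound, then dual-emission beta-lactamase read at 405 nm excitation.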

[8] = Cell Viability - BJ (AID 421); conditions: BJ fibroblast viability, qHTS;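 further: potency means the concentration at half of the fitted maximal effect; cells exposed to compound for 40 hours at 37 °C before readout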
In short: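 Cytotoxicity in human BJ foreskin fibroblasts is scored as loss of cellular ATP after a 40-hour exposure, measured by luciferase luminescence. Controls are DMSO and 100 uM tamoxifen.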

[9] = Cell Viability - Jurkat (AID 426;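 active means dose-dependent loss of cell ATP signal giving a full or clear fitted curve, ranked by lower potency value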; further: potency means the concentration at half of the fitted maximal effect); conditions: qHTS
In short: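 qHTS, 1536-well; Jurkat E6-1, 5000 cells/well, complete medium; cpd 40 hr, 37 °C; CellTiter-Glo 20 min RT; luminescence. AC50 by Hill fit.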

[10] = Cell Viability - Hek293 (AID 427;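 active means compounds whose dose-response curve shows a full or clear partial loss of cell viability, called from curve shape rather than a numeric limit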;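 further: potency means the concentration at half of the fitted maximal effect; cells exposed to compound for 40 hours at 37 °C before reading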); conditions: qHTS
In short: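 qHTS, human embryonic kidney (adenovirus-transformed) cells; 40 hr cpd, 37 °C; CellTiter-Glo ATP luminescence. Norm: DMSO = 0, 100 uM tamoxifen = 100% inhibition. Hill-fit AC50.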

[11] = Cell Viability - HepG2 (AID 433); conditions: qHTS;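 further: potency means the concentration at half of the fitted maximal effect; potency for ATP loss meaning cytotoxicity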
In short: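 Cytotoxicity is scored as loss of intracellular ATP in HepG2 cells exposed to compounds for 40 h. Concentration-response curves, normalized to DMSO and 100 uM tamoxifen, give AC50 values.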

[12] = Cell Viability - MRC5 (AID 434); conditions: MRC5 lung fibroblast viability, qHTS;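 further: potency means the concentration at half of the fitted maximal effect; potency reflects cytotoxicity seen as loss of intracellular ATP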
In short: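 MRC5 normal human lung fibroblasts, 1500 cells/well, exposed to compound for 40 hr at 37 C. Cellular ATP was read by CellTiter-Glo luminescence; data normalized to DMSO and 100 uM tamoxifen, with AC50 from Hill fits.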

[13] = Cell Viability - SK-N-SH (AID 435); conditions: SK-N-SH neuroblastoma cell viability qHTS;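 further: potency means the concentration at half of the fitted maximal effect; compound exposure lasted 40 h at 37 °C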
In short: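 Cells seeded at 1500 per well and incubated 5 hr at 37 °C. Compound added, then 40 hr at 37 °C. CellTiter-Glo added, 20 min at room temperature, luminescence read.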

[14] = Cell Viability - N2a (AID 540; active means well fitted curve in the direction sought with a large enough effect; an effect the other way counts as inactive or inconclusive;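 further: plate controls were DMSO alone for no effect and tamoxifen control for full effect; nearly all actives have a fitted effect of over 45% in size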)
In short: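 Luminescent ATP signal (CellTiter-Glo, 20 min at room temperature) served as the viability read-out after N2a cells were treated with compounds for 40 hours at 37 °C. Concentration-response data were fitted to the Hill equation for AC50.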

[15] = Cell Viability - NIH 3T3 (AID 541; active means well fitted curve in the direction sought with a large enough effect; an effect the other way counts as inactive or inconclusive;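 further: plate controls were DMSO alone for no effect and tamoxifen positive control for full effect; nearly all actives have a fitted effect of over 25% in size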)
In short: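 Luminescent ATP signal (CellTiter-Glo) served as the viability read-out after NIH 3T3 cells were exposed to compounds over a concentration range for 40 hr at 37 °C. Hill-equation modelling of concentration-response data gave AC50.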

[16] = Cell Viability - HUV-EC-C (AID 542; active means well fitted curve in the direction sought with a large enough effect; an effect the other way counts as inactive or inconclusive; further: on the % scale 0 is the no-effect control and ±100 the full control effect; nearly all actives have a fitted effect of over 35% in size)
In short: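 qHTS cytotoxicity: HUV-EC-C, 1000 cells/well, 5 hr settle, compound 40 hr 37 °C, CellTiter-Glo, luminescence. AC50 via Hill equation.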

[17] = Cell Viability - H-4-II-E (AID 543; active means well fitted curve in the direction sought with a large enough effect; an effect the other way counts as inactive or inconclusive; further: on the % scale 0 is the no-effect control and ±100 the full control effect; nearly all actives have a fitted effect of over 35% in size)
In short: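 Luminescent ATP signal (CellTiter-Glo) served as the viability read-out, with cytotoxicity seen as a concentration-dependent ATP drop. Cells were treated for 40 hours in complete medium. AC50 values derive from Hill-equation modelling.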

[18] = Cell Viability - SH-SY5Y (AID 544; active means well fitted curve in the direction sought with a large enough effect; an effect the other way counts as inactive or inconclusive;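 further: 0% = DMSO alone and -100% = 100 µM tamoxifen; nearly all actives have a fitted effect of over 55% in size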)
In short: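 Luminescent ATP read-out (CellTiter-Glo) measures loss of viable SH-SY5Y neuroblastoma cells after 40 hr compound exposure at 37 °C. AC50 values derive from standard Hill modelling of qHTS concentration-response data.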

[19] = Cell Viability - Renal Proximal Tubule (AID 545; active means well fitted curve in the direction sought with a large enough effect; an effect the other way counts as inactive or inconclusive;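 further: 0% = DMSO only and -100% = 100 µM tamoxifen; nearly all actives have a fitted effect of over 40% in size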)
In short: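 Cytotoxicity is scored as a concentration-dependent drop in cellular ATP in primary rat renal proximal tubule cells exposed for 40 hr. AC50 derives from Hill modelling.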

[20] = biological target: Glucocorticoid receptor (Homo sapiens) (UniProt P04150); assay: GR-GFP Redistribution (AID 450;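 active means compounds whose dose series gives a full or clear partial fitted curve of increased nuclear translocation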; further: potency means the concentration at half of the fitted maximal effect); conditions: U2OS GR-GFP nuclear translocation, laser cytometry, 2 h

COc1cc(C[C@H]2C(=O)OC[C@@H]2Cc2ccc(OC)c(OC)c2)ccc1O
active: Potency [1] 31.6 µM
inactive: Potency [2] > 46 µM | outcome [3]

O=C(O)c1cc2ccccc2c(Cc2c(O)c(C(=O)O)cc3ccccc23)c1O
inactive: Potency [4] > 11.4 µM | activity change, negative = inhibition [5] 13.4% [at 7.69 µM] | activity change, negative = inhibition [1] -4% [at 2.29 µM] | activity change, negative = inhibition [6] 6.69% [at 7.69 µM] | outcome [7] | Potency [2] > 9.22 µM | activity change, negative = inhibition [3] 3.49% [at 11.4 µM]

COC(C)=O
inactive: Potency [8] > 92 µM | Potency [9] > 92 µM | Potency [10] > 92 µM | Potency [11] > 92 µM | Potency [12] > 92 µM | Potency [13] > 92 µM | outcome [3] | outcome [14] | outcome [15] | outcome [16] | outcome [17] | outcome [18] | outcome [19]

CC(C)CCNC(=O)[C@H](CC(C)C)NC(=O)[C@H]1O[C@@H]1C(=O)O
inactive: outcome [5] | outcome [6] | outcome [7] | Potency [20] > 20.6 µM

CCCCCCCCCC(=O)O
inactive: Potency [8] > 92 µM | Potency [9] > 92 µM | Potency [10] > 92 µM | Potency [11] > 92 µM | Potency [12] > 92 µM | Potency [13] > 92 µM | outcome [3] | outcome [14] | outcome [15] | outcome [16] | outcome [17] | outcome [18] | outcome [19]

Cc1ccc(OC[C@H](O)[C@H](C)NC(C)C)c2c1CCC2
inactive: outcome [5] | outcome [6] | outcome [7] | Potency [20] > 46 µM | Potency [2] > 46 µM | outcome [3]
active: Potency [1] 1.58 µM and 398 nM

CC(=O)C1=C(O)C=C2Oc3c(C(C)=O)c(O)c(C)c(O)c3[C@]2(C)C1=O
active: Potency [1] 2 µM
inactive: Potency [20] > 46 µM | Potency [2] > 46 µM | outcome [3]

COc1ccc2[nH]c(=O)c3c(c2c1)OC(C)(C)C=C3
inactive: Potency [20] > 46 µM | Potency [2] > 46 µM | outcome [3]
active: Potency [1] 0.316 µM

C=Cc1ccccc1
inactive: Potency [8] > 92 µM | Potency [9] > 92 µM | Potency [10] > 92 µM | Potency [11] > 92 µM | Potency [12] > 92 µM | Potency [13] > 92 µM | outcome [3] | outcome [14] | outcome [15] | outcome [16] | outcome [17] | outcome [18] | outcome [19]

O=C(O)CC(O)(CC(=O)O)C(=O)O
active: Potency [9] 58 µM
inactive: Potency [8] > 92 µM | Potency [10] > 92 µM | Potency [11] > 92 µM | Potency [12] > 92 µM | Potency [13] > 92 µM | outcome [3] | outcome [14] | outcome [15] | outcome [16] | outcome [17] | outcome [18] | outcome [19]

NCCCC(=O)O
inactive: outcome [5] | Potency [1] | outcome [6] | Potency [20] > 46 µM | Potency [2] > 46 µM | outcome [3]

CN(C)CCCn1cc(C2=C(c3c[nH]c4ccccc34)C(=O)NC2=O)c2ccccc21
active: Potency [1] 7.94 µM
inactive: Potency [20] > 46 µM | Potency [2] > 46 µM

CCc1ccccc1OC[C@@H](O)CN[C@H]1CCCc2ccccc21
inactive: Potency [20] > 46 µM | Potency [2] > 46 µM | outcome [3]
active: Potency [1] 12.6 µM

COC1=CC(=O)C[C@@H](C)[C@@]12Oc1c(Cl)c(OC)cc(OC)c1C2=O
inactive: Potency [1] | Potency [20] > 46 µM | Potency [2] > 46 µM | outcome [3]

C[C@]12CC[C@@H]3c4ccc(OS(=O)(=O)O)cc4CC[C@H]3[C@@H]1CCC2=O
inactive: outcome [5] | outcome [6] | outcome [7] | Potency [20] > 20.6 µM

CN(C)Cc1ccccc1
inactive: Potency [8] > 92 µM | Potency [9] > 92 µM | Potency [10] > 92 µM | Potency [11] > 92 µM | Potency [12] > 92 µM | Potency [13] > 92 µM | outcome [3] | outcome [14] | outcome [15] | outcome [16] | outcome [17] | outcome [18] | outcome [19]
